Assay results taken from PubChem BioAssay AID624404 (Broad Institute, 2012).
In all, about 1,800 compounds went through this assay and about 710 (39%) were called active. Roughly 28% stayed inconclusive and do not appear here. Not all results are given here. Entries with a potency or affinity are not part of this list. A number with no mark means an inactive call.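 How the source made its calls: active means luciferase signal rise whose fitted curve crosses a set activity limit at or below the top valid tested dose; inconclusive means flat fit with 30 to 70% rise, or poor fit; inactive means signal falling, flat within 30%, or crossing above top dose.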

assay: luciferase activators in glycosylation-insensitive reporter cells, dose response, counter-screen for N-linked glycosylation inhibitor project, D54 LucT cells, luminescence, cherry pick (AID 624404); conditions: D54 LucT luciferase reporter counterscreen, 24 h; series mostly up to 19.5 µM; activity increase (luciferase signal): at the top concentration;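 further: 0% = median neutral control signal and 100% = twice that signal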

| SMILES | activity increase (luciferase signal) |
| --- | --- |
| Cc1ccccc1OCCc1c(C)[nH]c(=S)[nH]c1=O | 24.5% |
| CCN1Cc2c(/C=C/c3ccccc3)nc3ccc(OC)cc3c2N(c2cccc(Cl)c2)C1 | -74.9% |
| O=C(Nc1nc2ccccc2c(=O)s1)c1ccco1 | 5.88% |
| COc1cc2nc(NC(=O)c3ccccc3)sc(=O)c2cc1OC | -3.32% |
| Cc1ccc(C(=O)NC(=C(Cl)Cl)S(=O)(=O)c2ccc(C)cc2)cc1 | 36% |
| CC(=O)N(C1=C(Cl)C(=O)c2ccccc2C1=O)C1CCCCC1 | -63.8% |
| COc1ccccc1OCC(=O)NNC(=O)c1ccoc1C | 17.5% |
| COc1cc2cc(C(c3nnnn3C(C)(C)C)N3CCc4ccccc4C3)c(=O)[nH]c2cc1OC (configuration not stated) | -3.46% |
| Cc1cc(Nc2cc(Cl)cc(Cl)c2)nc(N)n1 | 13.1% |
| CC(=O)c1ccc(Oc2cc(C)nc(-n3nc(C)cc3C)n2)cc1 | -4.49% |
| CCN1/C(=C/c2ccc3ccccc3[n+]2CC)C=Cc2ccccc21 | -66.4% |
| CCCCCCCCCCn1c2c(c(=N)c3c1CCC3)CCC2 | -66.6% |
| COc1ccc2cc(C)c3nnc(SCC(=O)Nc4nc(-c5ccc(F)cc5)cs4)n3c2c1 | -2.8% |
| COCCN(C(=O)CCl)C(C(=O)NC1CCCCC1)c1ccccc1C (configuration not stated) | -53.2% |
| COc1ccc(C(C)(O)c2nc(-c3ccc(F)cc3OC)cs2)cc1 (configuration not stated) | 35.5% |
| Nc1cccc2c1C(=O)N(C(=O)/C=C/c1ccc(F)cc1)C2=O | 26.8% |
| CC(=O)Cn1ncc(Br)c(Br)c1=O | 67.2% |
| Cn1c(Cl)cnc1C1CC(=O)c2cc(Cl)ccc2O1 (configuration not stated) | -14.5% |
| O=C(N/N=C\C=C\c1ccc([N+](=O)[O-])o1)c1cccs1 | 46.4% |
| O=C(Nc1ccc(N2CCCC2)c(Cl)c1)c1ccc([N+](=O)[O-])o1 | 27.7% |
| Cc1c(C(=O)Nc2ccc3oc(-c4cccnc4)nc3c2)oc2ccccc12 | -6.21% |
| O=C(Nc1ccc(-c2nc3cc(NC(=O)c4cccs4)ccc3o2)cc1)c1cccs1 | -4.38% |

| SMILES | activity increase (luciferase signal) |
| --- | --- |
| O=C(NCc1ccccc1)C(=O)NCC1COc2ccccc2O1 (configuration not stated) | 61.5% |
| CN=c1sc(C(=O)Nc2cccc(Cl)c2)cc(=O)n1C | 16% |
| O=C(CN1C(=O)/C(=C\c2ccc(F)cc2)Oc2ccccc21)N1CCN(c2ccccn2)CC1 | 14.4% |
| O=C1CCCC2=C1C(c1ccc(Cl)cc1)n1c(s/c(=C\c3ccc4ccncc4c3)c1=O)=N2 (configuration not stated) | -24.9% |
| COc1cccc(-n2c(SCC(=O)NC3CCCCC3)nc3n[nH]c(C)c3c2=N)c1 | 4.88% |
| COc1ccc(C(=O)/C=C\c2ccc(NC(=O)c3cccs3)cc2)cc1 | 35.6% |
| O=C1CCCN1CCCNc1nc(NCc2ccccc2)nc2ccsc12 | 28.6% |
| Cc1ccsc1CNc1ncnc2ccc(-c3c(C)noc3C)cc12 | -1.47% |
| COc1ccc(C(=O)c2cc([N+](=O)[O-])ccc2N2CCN(C)CC2)cc1 | -3.34% |
| COc1cc(/C=C/C(=O)c2ccc3c(c2)OCCO3)cc(OC)c1OC | -9.8% |
| CN(C)c1ccc(/C=C/C(=O)c2ccc(C(C)(C)C)cc2)cc1[N+](=O)[O-] | 13% |
| CCOc1cc(/C=C/C(=O)c2ccc3c(c2)OCCO3)ccc1OCC(=O)N(C)C | 31.7% |
| COC(=O)C(=Cc1ccc(-c2ccsc2C(=O)OC)o1)C(=O)OC | 47% |
| O=c1c2ccccc2sc2c(CO)ccc(NCCN3CCCCC3)c12 | 11.3% |
| Cc1ccc2cc3c(N)c4c(C)ccc(C)c4nc3nc2c1 | 29.4% |
| CC1=Nc2cc(C(=O)NCC3CCCO3)ccc2Sc2ccc(Br)cc21 (configuration not stated) | 6.05% |
| CCC1=Nc2cc(C(=O)NCc3ccco3)ccc2Sc2ccc(Cl)cc21 | -3.98% |
| O=C(/C=C/c1ccc([N+](=O)[O-])cc1)/C=C/c1ccco1 | 6.1% |
| CC(NC(=O)c1cccc2ccccc12)c1ccc2c(c1)CCCC2 (configuration not stated) | 22.9% |
| CCOc1ccc2[nH]c(=O)c(CN(Cc3ccc(F)cc3)C(=O)c3ccco3)cc2c1 | 28.1% |
| O=C(Oc1c(Cl)cc(Cl)c2cccnc12)c1ccco1 | -31.1% |
| COc1cc2cc(/C=C/C(=O)c3ccco3)c(Cl)nc2cc1OC | -17.6% |

| SMILES | activity increase (luciferase signal) |
| --- | --- |
| CN(C)c1ccc(CNC(=O)C2(C)Cc3c(-c4ccc5c(c4)OCO5)ccnc3O2)cc1 (configuration not stated) | 37% |
| CC1=C([N+](=O)[O-])C(c2ccccc2)C2=C(N1)c1ccccc1C2=O (configuration not stated) | 10.1% |
| CCCCCCCCn1c2c(c(=N)c3c1CCC3)CCCC2 | -57.8% |
| COc1cc(/C=N\NC(=O)c2sc(N)nc2C)cc(OC)c1OC | 15.9% |
| C#CC[N+](C)(C)CCCCCCCCCCCC | 37.5% |
| CCc1ccc(Nc2n[n+](-c3ccccc3)c(-c3ccc(N(CC)CC)cc3)s2)cc1 | -3.22% |
| CN(Cc1ccc(Cl)s1)C(=O)CCl | 1.46% |
| COC(=O)CNC(c1ccccc1)c1cc(Br)ccc1NC(=O)CCN1CCOCC1 (configuration not stated) | 8.3% |
| NS(=O)(=O)c1cc(C(=O)NCCOc2ccccc2)c(Cl)cc1Cl | 43.3% |
| COc1ccc(OC(=O)N2C/C(=C/c3ccccc3)C(=O)/C(=C\c3ccccc3)C2)cc1 | -32.7% |
| COc1cc(/C=C/C(=O)c2ccc(Cl)s2)cc(OC)c1O | 3.5% |
| COc1ccc(/C=C/C(=O)c2ccc3c4c(cccc24)CC3)cc1 | 8.97% |
| COc1ccc(C=CC(=O)c2ccc(OC)c(OC)c2O)cc1OC | 14.6% |
| O=CC1=C(c2ccccc2)Oc2ccccc2O1 | -21% |
| Nc1nonc1-c1nc2ccccc2n1Cc1ccccc1 | 30% |
| Cc1noc2ncnc(Sc3ccc(Br)cc3)c12 | 15.6% |
| COc1cc(O)c(C(=O)/C=C/c2ccccc2)c(OC)c1 | 49% |
| COc1ccc(C=CC(=O)c2c(OC)cc(OC)c(OC)c2O)cc1 | -20.6% |
| CCOC(=O)C(=Cc1ccc(-c2ccsc2C(=O)OC)o1)C(=O)OCC | 24.1% |
| Oc1cc(NCc2ccc(Cl)cc2)cc2cccnc12 | -33.2% |
| COc1cc(CNc2ccc(O)cc2)cc(Br)c1OCc1ccccc1 | 23.2% |
| CCOc1ccc(-n2c(C)cc(C(=O)CCl)c2C)cc1 | -6.33% |

| SMILES | activity increase (luciferase signal) |
| --- | --- |
| CC(=O)n1cc(/C=N/NC(=O)c2sc(C)nc2C)c2ccccc21 | 65.5% |
| COc1ccc(Nc2c3ccccc3nc3ccccc23)cc1 | -37.8% |
| COCCOC(=O)c1[nH]c2c(c1C)C(=O)CC(c1ccco1)C2 (configuration not stated) | 34.5% |
| CN(C)CCCNc1cc(-c2ccccc2)nc2cc(-c3cccc(F)c3)nn12 | 28.9% |
| CCCCCC[n+]1ccccc1/C=C/c1ccc(N(C)C)cc1 | -64.3% |
| CCN(CC)S(=O)(=O)c1ccc(-c2nnc(SCC(=O)N3CCc4ccccc43)o2)cc1 | 39% |
| Cc1ccc(Oc2ccc(S(=O)(=O)N3CCOCC3)cc2C(N)=O)c(-n2nc3ccccc3n2)c1 | -17.3% |
| O=C(c1ccc(Cl)cc1)C(CN1CCCCC1)c1ccccc1 (configuration not stated) | -90.7% |
| Nc1ccc2nc(-c3ccccc3)c(-c3ccccc3)nc2c1 | 4.94% |
| O=S(=O)(Nc1cccc2cccnc12)c1ccc(S(=O)(=O)N2CCCC2)cc1 | -5.43% |
| COc1ccc2nc3c(cc2c1)c(NC(=O)CC(C)C)nn3CC(C)C | -23.4% |
| O=C(Nc1c2ccccc2nc2ccccc12)C(Cl)(Cl)Cl | 41.3% |
| CN1CC(=O)N2C(c3ccc(Cl)cc3)c3[nH]c4ccccc4c3C[C@H]2C1=O (some centres not stated) | 11.1% |
| COc1ccc(Cn2c(=O)c3[nH]cnc3n(-c3ccccc3C)c2=O)cc1 | 14.1% |
| CCN(CC)CCCNC(=O)CSc1c2c(nc3cc(Cl)ccc13)CCCC2 | -21.6% |
| Cc1cc(-n2c(SCC(=O)NCCC3=CCCCC3)nc3n[nH]c(C)c3c2=N)ccc1Cl | 12.7% |
| CCOC(=O)c1[nH]c2ccc(F)cc2c1NC(=O)C(C)N1CCc2cc(OC)c(OC)cc2C1 (configuration not stated) | 17.3% |
| CCN(CC)c1ccc(NC(=O)CC2Oc3ccccc3NC2=O)c(C)c1 (configuration not stated) | 13.1% |
| COc1ccc(C2C3=C(COC3=O)Oc3cc4c(cc32)OCO4)cc1OC (configuration not stated) | 39.7% |
| Cc1ccc(C)c(NC(=O)Cn2nnc(C(=O)NCc3ccco3)c2N)c1 | 50% |
| COc1cc(NC(=O)NCc2ccco2)ccc1-c1ccc(NC(=O)NCc2ccco2)cc1OC | -17.9% |
| C=CCOc1ccccc1C(=O)/C=C1/C(=O)Nc2ccccc21 | 39.7% |

| SMILES | activity increase (luciferase signal) |
| --- | --- |
| c1cnc2nc3c4ccccc4c4ccccc4c3nc2c1 | 14% |
| COc1ccc(-c2nnc(SCC(=O)Nc3ncc(C)s3)n2-c2ccccc2)cc1OC | -24.2% |
| CCn1c(SCC(=O)Nc2ccc(C(C)=O)cc2)nc2c([nH]c3ccccc32)c1=O | -9.93% |
| Cc1ccc(C(C)C)c(OCc2nnc(SCC(=O)Nc3ncc(C)s3)n2C)c1 | -52.9% |
| Cc1cc(C)c(NC(=O)CSc2nc(COc3ccccc3)nc3ccccc23)c(C)c1 | 27.5% |
| COc1ccc2c(c1)c1ccc3c(c1n2C)C(=O)C=CC3=O | 7.43% |
| CC1(C(=O)NCc2ccc(F)c(F)c2)Cc2c(-c3ccc4c(c3)OCO4)ccnc2O1 (configuration not stated) | 17.7% |
| O=C(N/N=C/c1cccc(Br)c1)c1ccc(N2CCCC2=O)cc1 | 60.1% |
| CC(=O)/C=C/c1ccccc1Oc1c(F)c(F)nc(F)c1F | -19.5% |
| CC(=O)N1c2ccccc2C(=O)C1N(C)c1ccc(C)cc1 (configuration not stated) | 11.4% |
| COc1ccc(CCn2c(=N)c(C(=O)NCCN3CCOCC3)cc3c(=O)n4cccc(C)c4nc32)cc1OC | 8.4% |
| COc1ccc(CCn2c(=N)c(C(=O)NCC3CCCO3)cc3c(=O)n4cccc(C)c4nc32)cc1 (configuration not stated) | -27.9% |
| COc1ccc(NC(=O)COC(=O)/C=C/C(=O)OCC(=O)Nc2ccc(OC)c(Cl)c2)cc1Cl | 0.926% |
| CCOc1ccc(Nc2c3ccccc3nc3ccccc23)cc1 | -45.8% |
| Cn1cnc([N+](=O)[O-])c1S(=O)(=O)Oc1ccccc1 | 16.6% |
| CCOc1ccc(Nc2nnc(SCc3nc4ccccc4c(=O)[nH]3)s2)cc1 | 4.11% |
| CCN1/C(=C/c2sc(-c3ccccc3C)c[n+]2C)Sc2ccccc21 | -54.8% |
| O=C(CC1Sc2ccccc2NC1=O)NNc1cccc(Cl)c1Cl (configuration not stated) | 43.9% |
| O=C(Cc1ccc(Cl)cc1)Nc1ccccc1N1CCN(C(=O)c2ccccc2)CC1 | 309% |
